HTR2A ag: activates the mouse 5-HT2A serotonin receptor | P35363 | CHO-K1 mHTR2A beta-arrestin complementation, luminescence; percent of 30 µM serotonin response | activation, % at 7.6 µM | 360,000 compounds, 0.66% hits;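 active = activation above a run cutoff, the mean activation of all tested compounds plus 3 SD, cut at about 14% in these data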;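 note: 0% = plate median of compound wells and 100% = 30 µM serotonin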
NPR2 activator: GC-B (human) receptor activation; 370,000 compounds, 0.11% hits; P20594; HEK293-GC-B cells, CNP EC30, cGMP TR-FRET; 0% at EC30 CNP, 100% saturating CNP; activation, % at 10 µM;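 active = activation at 10 µM reaching about 35% in either raw or pattern-adjusted values, limit read from the data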
MsrA act: activates bovine MsrA enzyme. 360,000 compounds, 0.3% hits. activation, % at 10.6 µM. purified bovine MsrA, absorbance read-out; in the data active = activation above about 7.5%;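 note: 0% = vehicle and 100% = reference activator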
NPR1 activator: GC-A (human) enzyme activation; activation, % at 10 µM; HEK293 GC-A cells, cGMP TR-FRET, EC30 ANP; 0% at EC30 ANP, 100% saturating ANP; P16066; 370,000 compounds, 0.14% hits; AID 1671463; in the data active = activation above about 40%
MsrA inhibitor: inhibitors of bovine MsrA | purified bovine MsrA, absorbance read-out | inhibition, % at 15.5 µM | 360,000 compounds, 0.75% hits | AID 651718; in the data active = inhibition above about 4.5%;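 note: 0% = vehicle wells with enzyme and 100% = reference inhibitor wells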
OPRM1 ag: activates human mu opioid receptor in HTR2A counterscreen; shares compounds with HTR2A ag; 2,300 compounds, 5.3% hits; U2OS OPRM1 beta-arrestin PathHunter, luminescence; DMSO 0%, DAMGO 9.3 µM 100%; activation, % at 9.3 µM;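 active = mean activation above the mean of DMSO-only wells plus 3 SD, cut at about 0.5% in these data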
HTR2A ag conf: confirmation of mouse HTR2A serotonin receptor agonists | AID 624381 | shares compounds with HTR2A ag | CHO-K1 PathHunter beta-arrestin recruitment, luminescence; DMSO 0%, 30 µM serotonin 100% | activation, % at 7.6 µM | 2,300 compounds, 19% hits;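 active = mean activation across triplicates above the hit threshold derived in the original primary screen, cut at about 15% in these data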
Starred values were filed as active, the others as inactive; x = no result given. Compounds with a hit are over-represented: about 1.8% of the library has one in this group of screens.

SMILES | HTR2A ag | NPR2 activator | MsrA act | NPR1 activator | MsrA inhibitor | OPRM1 ag | HTR2A ag conf
Cc1ccc(CN2CCN(c3ncccn3)CC2)o1 | 30* | 4 | -10 | 0 | 0 | -1 | 60*
Clc1cc(Cl)cc(CNC2CCC23CCC(c2ccccc2)CC3)c1 (stereo not given) | x | -1 | x | -3 | x | x | x
Cc1ccc(N(C)S(=O)(=O)c2csc(C(N)=O)c2)cc1C | 15* | -1 | -1 | 0 | 1 | 0 | 2
O=C(Nc1ccc(N2C(=O)CC3(CCCCC3)C2=O)c(Cl)c1)c1ccccn1 | x | -3 | x | 1 | x | x | x
CCc1ccc(C2NC(=S)NC3=C2C(=O)N(c2ccccc2OC)C(c2ccc(CC)cc2)N3)cc1 (stereo not given) | 37* | -15 | -11 | -15 | -1 | 0 | 6
COc1ccc(CCC(=O)OCC(=O)c2c(N)n(CC(C)C)c(=O)n(C)c2=O)cc1 | 17* | 12 | -8 | 0 | 0 | 0 | -1
CN(C)Cc1ccccc1 | x | -2 | x | 2 | 0 | x | x
N#Cc1c(/N=C/c2ccco2)sc2c1CCCCC2 | 14* | 1 | -6 | -3 | -1 | 0 | 21*
O=C1N(CN2CCN(c3cccc(Cl)c3)CC2)c2ccccc2C12OCCCO2 | 18* | -1 | 1 | -2 | -1 | -1 | 8
COc1ccc(-n2c(SCC(=O)Nc3ccc4c(c3)OCO4)nc3sc4c(c3c2=O)CCCC4)cc1 | x | -3 | x | -2 | x | x | x
COC(=O)c1cc2c(c3c4ccccc4n(S(=O)(=O)c4cccc(C)c4)c13)C(=O)N(Cc1ccc(N(C)C)cc1)C2 | x | -1 | x | 2 | 1 | x | x
O=C(OC12CCCN(C1)/C(=C/c1ccncc1)C2)c1ccccc1 (stereo not given) | x | -1 | x | 0 | x | x | x
CCOc1ccc(C(=O)COC(=O)CN2C(=O)NC3(CCCCC3C)C2=O)cc1 (stereo not given) | -1 | 5 | -10 | 4 | 0 | x | x
Cc1ccc(NC(=O)CSc2nc(N)cc(=O)[nH]2)cc1S(=O)(=O)N1CCCCCC1 | 16* | -3 | -7 | -5 | 0 | -1 | -5
O=C(Nc1ccccc1C(=O)Nc1nnc(C(F)(F)F)s1)c1ccccc1 | 14* | 8 | -4 | 15 | 1 | 0 | 3
O=C(Nc1ccc(Cl)cc1)c1ccco1 | 15* | 5 | -2 | 4 | 1 | 0 | -3
COc1cccc(/C=C/C(=O)OC(C)C(=O)Nc2c(C)n(C)n(-c3ccccc3)c2=O)c1 (stereo not given) | -1 | 9 | -4 | 4 | 1 | x | x
CCOC(=O)C(NC(=O)C1C(C)N1S(=O)(=O)c1ccc(C)cc1)C(=O)OCC (stereo not given) | 16* | 3 | -1 | 2 | 0 | -1 | -3
CCCC[C@@H]1CNC(=O)C(=O)N1CCc1cc(C(F)(F)F)cc(C(F)(F)F)c1 | 15* | 2 | -1 | 0 | 0 | 0 | -2
COc1ccc(CN(C)c2ncnc(N)n2)cc1 | 19* | 1 | -9 | 1 | -1 | -1 | -3
CN(C)c1ccc(/C=N/NC(=O)c2ccc(CN3CCOCC3)cc2)cc1Br | 0 | 1 | -14 | 4 | 2 | x | x
Cc1ccc(-n2c(C)cc(/C=N/NC(N)=S)c2C)cc1 | 4 | -6 | -3 | -17 | 1 | x | x
CC(NC(=O)Cn1c(=O)oc2cc(S(=O)(=O)N3CCCC3)ccc21)c1ccccc1 (stereo not given) | 18* | 8 | -1 | 8 | 1 | -1 | -5
COc1cc(Br)cc(CN2CCN(c3ncccn3)CC2)c1O | 33* | 1 | -4 | -2 | -1 | 0 | 106*
O=c1[nH]ccc2c(O)cccc12 | 16* | 0 | -2 | 2 | 0 | 0.7* | 4
SMILES | HTR2A ag | NPR2 activator | MsrA act | NPR1 activator | MsrA inhibitor | OPRM1 ag | HTR2A ag conf
C=CCN1C(=O)[C@@H](CC(=O)NCCCC)[C@]2(C(=O)OC)CCCCC=C12 | x | 0 | x | 3 | x | x | x
CC1CCN(c2c(NCC3CCC(C(=O)NCc4ccccc4Cl)CC3)c(=O)c2=O)CC1 (stereo not given) | 19* | -14 | 0 | 4 | -1 | 0 | -4
CCCCNC(=O)C[C@@H]1C(=O)N(Cc2ccc(OC)cc2)C2=CCN(C(=O)OC(C)(C)C)C[C@]21C(=O)OCC | x | 9 | x | -1 | x | x | x
Cc1ccccc1-c1ccc(/C=C2/SC(N3CCOCC3)=NC2=O)o1 | 21* | -5 | -1 | 3 | 1 | -1 | 89*
Cn1cc(C2(C)CCOc3ccccc32)c2ccccc21 (stereo not given) | x | -8 | x | -6 | x | x | x
O=c1[nH]c(-[n+]2ccc3ccccc3c2)c(/C=N/N=C(\[O-])c2ccccc2)s1 | -1 | 9 | -3 | 3 | 3 | x | x
COc1cc(OC)cc(-c2c(-c3ccc(F)cc3)c3cc(-c4ccc5[nH]ccc5c4)ccc3n2C)c1 | 15* | 5 | -3 | 1 | 1 | -1 | -4
Cc1cccc(N2C(=O)C3C4C=CC(C4)C3C2=O)c1 (stereo not given) | 22* | -2 | 0 | 5 | -1 | 0 | 0
CCc1nc2c(OCC(=O)c3ccc(F)cc3)cccn2c1N(C)C(=O)C(C)C | 24* | 7 | -1 | 13 | 0 | 0 | -5
C=CCOc1cccn2c(N(C)C(=O)c3ccccc3F)c(CC)nc12 | 16* | x | -2 | x | x | 0 | -2
CCOC(=O)C1=NOC(C(C)=O)(C(=O)N2CCOCC2)C1 (stereo not given) | x | -1 | x | -2 | x | x | x
COc1ccc(S(=O)(=O)Cc2ccc(C(=O)N3CCOCC3)o2)cc1 | 17* | -2 | -10 | 0 | 0 | -1 | -2
COC1=CC(=O)C=C(OC)C1=O | 8 | 4 | -1 | 28 | 0 | x | x
CN(C)N=Nc1nc2c([nH]1)c(=O)n(C)c(=O)n2C | -4 | 4 | -3 | -1 | 2 | x | x
CC(C)(C)N(Cc1ccccc1)C(=O)COC(=O)CCN1C(=O)C2CC=CCC2C1=O (stereo not given) | 15* | 8 | -2 | -1 | 0 | -1 | -2
COC(=O)[C@H](Cc1ccc(O)cc1)NC(=O)Cn1cnc2c(OCc3ccccc3)ncnc21 | 15* | -1 | -1 | 4 | 0 | x | -3
O=C(Nc1ccccc1Cl)c1ccccc1CC(O)(c1ccccc1)c1ccccc1 | 21* | 3 | -1 | -4 | 0 | 0 | -4
O=C(O)c1ccc(S(=O)(=O)N2CCC3(CC2)CC(=O)c2ccccc2O3)cc1 | 19* | 0 | -5 | 4 | 0 | 0 | 2
COc1cc(/C=N/N=C(\N)c2nonc2N)cc(OC)c1O | -5 | -6 | -4 | 1 | 3 | x | x
CC[N+](C)(CC)CC(O)COCC1COc2ccccc2O1 (stereo not given) | 16* | -1 | -3 | 0 | 0 | -1 | -2
O=C(N[C@H](CO)Cc1ccccc1)[C@H]1O[C@@H](n2ccc(=O)[nH]c2=O)[C@H](O)[C@@H]1O | 1 | -5 | -10 | -4 | 1 | x | x

From PubChem BioAssay
